In ChEMBL document CHEMBL3433997, “St. Jude Leishmania screening dataset” (2016):

How the values were obtained:
Assay type in all cases: functional
[1] = target: Solute carrier family 2, facilitated glucose transporter member 1 (Homo sapiens) (UniProt P11166); assay: ST_JUDE_LEISH: Cytotoxicity at 2uM final concentration against transgenic Leishmania Mexicana promastigotes LmGLUT1 that are glucose transport deficient and complemented with the human glucose transporter GLUT1. Activity is measured by DNA content using SYBR green in vitro
Sequence of Solute carrier family 2, facilitated glucose transporter member 1 (Homo sapiens) (P11166 whole entry): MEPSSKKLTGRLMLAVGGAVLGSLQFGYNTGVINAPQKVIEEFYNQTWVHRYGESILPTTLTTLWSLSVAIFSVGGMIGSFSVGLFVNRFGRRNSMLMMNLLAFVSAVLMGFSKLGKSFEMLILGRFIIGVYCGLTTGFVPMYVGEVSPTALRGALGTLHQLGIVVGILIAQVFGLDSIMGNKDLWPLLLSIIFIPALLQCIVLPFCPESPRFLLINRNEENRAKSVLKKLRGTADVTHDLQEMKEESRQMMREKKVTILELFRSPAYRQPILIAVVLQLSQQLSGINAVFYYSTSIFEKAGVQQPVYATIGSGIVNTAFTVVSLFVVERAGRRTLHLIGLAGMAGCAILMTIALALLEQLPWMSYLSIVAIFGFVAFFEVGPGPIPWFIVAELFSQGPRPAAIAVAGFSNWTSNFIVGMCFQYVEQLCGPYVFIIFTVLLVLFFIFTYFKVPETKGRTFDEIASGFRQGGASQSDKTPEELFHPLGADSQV

[2] = target: Hexose transporter 1 (Plasmodium falciparum) (UniProt O97467); assay: ST_JUDE_LEISH: Cytotoxicity at 2uM final concentration against transgenic Leishmania Mexicana promastigotes LmPfHT that are glucose transport deficient and complemented with the Plasmodium falciparum hexose transporter. Activity is measured by DNA content using SYBR green in vitro
[3] = target: Glucose transporter (Leishmania mexicana) (UniProt O61059); assay: ST_JUDE_LEISH: Cytotoxicity at 2uM final concentration against transgenic Leishmania Mexicana promastigotes LmGT2 that are glucose transport deficient and complemented with the L. Mexicana glucose transporter 2. Activity is measured by DNA content using SYBR green in vitro

SMILES	inhibition [1] [%]	inhibition [2] [%]	inhibition [3] [%]
CCCCc1ccc2ncc(C(=O)OCC)c(O)c2c1	-1.09	-0.73	-3.16
CCCCC(=O)Nc1nonc1-c1ccc(OCC)c(OCC)c1	-0.29	-0.24	-4.47
Fc1ccc2[nH]cc(CCNCc3ccc(-c4cccc(-c5nc6ccccc6[nH]5)c4)cc3)c2c1	4.9	4.54	3.56
CC(C)CNCc1ccc(-c2cccc(CNc3ccc4ncccc4c3)c2)cc1	4.79	3.71	2.69
COc1cccc(OC)c1OCCCON1C(=N)N=C(N)NC1(C)C	1.91	1.49	2.31
Cc1[nH]c(C)c([N+](=O)[O-])c(=O)c1-c1ccc(Oc2ccc(OC(F)(F)F)cc2)cc1	0.69	1.27	1.41
CCCC[C@@H](C(=O)NCc1ccccc1C(F)(F)F)N1C(=O)CCC1C(=O)Nc1ccc([N+](=O)[O-])cc1 (stereo partly specified)	1.1	2.37	2.75
CCc1c(C(=O)NC2CCC(N3CCC(c4ccccc4C)CC3)CC2)[nH]c2ccc(Br)cc12 (stereo unspecified)	5.69	5.55	3.97
CCOc1cc(C)ccc1C1CCN(CCCCNC(=O)c2nc(-c3ccc(C(F)(F)F)cc3)[nH]c2C)CC1	1.65	0.72	-0.05
Cc1ccc(NC(C)C(=O)Nc2ccccc2)cc1S(=O)(=O)N1CCCCCC1 (stereo unspecified)	10.6	9.81	9.12
O=C(Nc1ccc(C(F)(F)F)cc1)c1cccc(S(=O)(=O)NC2CCN(CC3CCCCC3)C2)c1 (stereo unspecified)	2.01	0.63	0.63
CCN(CC)CCN(Cc1ccc(-c2ccc(C(F)(F)F)cc2)cc1)C(=O)Cn1c(CCc2cccc(F)c2F)nc(=O)c2cccnc21	0.41	2.07	1.66
